Results: PubChem BioAssay (NCI)
Compounds without any hit were thinned out: in the full panel of roughly 79,000, 15% have a hit. Calls of active or inactive are those of the source. Cut-off read from the data, not from the text of the source: active = growth inhibition above about 70%; inactive = the rest.

Key:
[1] = NCI Yeast Anticancer Drug Screen. Data for the rad50 strain (AID 155);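 note: 0% = growth of vehicle-only cultures of the same strain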; details: S. cerevisiae rad50 strain growth inhibition; at 50.0 µM; active compounds read high
In short: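 Genetically altered yeast (DNA repair pathway); compound treatment; growth inhibition vs vehicle ctrl.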

[2] = NCI Yeast Anticancer Drug Screen. Data for the mec2-1 strain (AID 157); details: S. cerevisiae mec2-1 strain, at 50.0 µM, active compounds read high
In short: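 Strain: mec2-1 (DNA repair/cell cycle alteration). Compound exposure, then growth measured; inhibition expressed relative to vehicle.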

[3] = NCI Yeast Anticancer Drug Screen. Data for the sgs1 mgt1 strain (AID 161);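 note: 0% = growth of cultures given vehicle only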; details: S. cerevisiae sgs1 mgt1 strain, at 50.0 µM, active compounds read high
In short: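 Mutant yeast exposed to compound; growth scored against vehicle-only wells.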

[4] = NCI Yeast Anticancer Drug Screen. Data for the cln2 rad14 strain (AID 165);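 note: 0% = growth equal to vehicle treated cultures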; details: S. cerevisiae cln2 rad14 strain, at 50.0 µM, active compounds read high
In short: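 Compounds are applied to the cln2 rad14 yeast strain, and growth is then compared with that of vehicle-treated cultures to give inhibition.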

[5] = NCI Yeast Anticancer Drug Screen. Data for the bub3 strain (AID 167); details: S. cerevisiae bub3 mutant strain, at 50.0 µM, active compounds read high
In short: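 Yeast carrying a defined mutation is treated with each compound, and growth is compared with that of vehicle-exposed cells to give inhibition.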

[6] = NCI Yeast Anticancer Drug Screen. Data for the mlh1 rad18 strain (AID 175); details: S. cerevisiae mlh1 rad18 strain growth inhibition; at 50.0 µM; active compounds read high
In short: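 Read-out is yeast growth inhibition, calculated against vehicle-only controls. The compound was applied to a strain engineered with DNA damage repair alterations.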

SMILES	growth inhibition [1]	growth inhibition [2]	growth inhibition [3]	growth inhibition [4]	growth inhibition [5]	growth inhibition [6]
CCCCCSCCC(=O)O	12.4% (inactive)	11.7% (inactive)	11.2% (inactive)	4.25% (inactive)	-1.2% (inactive)	-6.35% (inactive)
CSSC(SC)SC	31.9% (inactive)	-7.85% (inactive)	13.6% (inactive)	-21.1% (inactive)	-11.6% (inactive)	29.6% (inactive)
CCOC(=O)CC[Si](CC)(CC)CC	0.25% (inactive)	-13.8% (inactive)	1.7% (inactive)	-28.5% (inactive)	-15.3% (inactive)	-1.45% (inactive)
CC1(C)N=C(N)N=C(N)N1c1cccc(/C=C/c2ccc([N+](=O)[O-])cc2)c1	2.45% (inactive)	-7.35% (inactive)	-6.1% (inactive)	-43% (inactive)	-3.3% (inactive)	9.75% (inactive)
N#CCCn1nc(SCc2ccccc2)c(=O)[nH]c1=O	-2.6% (inactive)	0.3% (inactive)	7.65% (inactive)	6.3% (inactive)	-1.65% (inactive)	7.85% (inactive)
CC(C)CC(NC(=O)OC(C)(C)C)C(=O)NC(Cc1c[nH]c2ccccc12)C(=O)NN (stereo unspecified)	37.8% (inactive)	14.2% (inactive)	29.4% (inactive)	32.3% (inactive)	0.75% (inactive)	27.7% (inactive)
CCCCCCCCCCC#N	15.2% (inactive)	-8.4% (inactive)	-5.6% (inactive)	14.6% (inactive)	9.15% (inactive)	-17.6% (inactive)
CCOC(=O)c1ccc(NC(=O)CCCCCCCCC(=O)Nc2ccc(C(=O)OCC)cc2)cc1	7.5% (inactive)	-5.6% (inactive)	-0.85% (inactive)	-8.45% (inactive)	-2.1% (inactive)	-6.95% (inactive)
Cc1nc2c(o1)C(=O)c1ccccc1C2=Nc1ccc(N2CCOCC2)cc1	78.9% (active)	29.7% (inactive)	13.2% (inactive)	-1.15% (inactive)	11.9% (inactive)	39.1% (inactive)
COc1ccc(O)c(/C=N\N=C\c2cc(OC)ccc2O)c1	-1.25% (inactive)	-1.15% (inactive)	-2.3% (inactive)	-22.5% (inactive)	22.9% (inactive)	-2.8% (inactive)
CCCc1cc(C(=O)OC/C(C)=N/O)c2ccccc2n1	-8.15% (inactive)	0.7% (inactive)	11.3% (inactive)	-7.75% (inactive)	24.6% (inactive)	9.4% (inactive)
CCOC(=O)c1cn(C)c2c1C(=O)C(C(=O)OCC)CC(=O)N2 (stereo unspecified)	-4.55% (inactive)	-4.15% (inactive)	-11.6% (inactive)	-53.6% (inactive)	-6.4% (inactive)	-8.25% (inactive)
c1cncc(CCc2ccncc2)c1	-18.9% (inactive)	-60.9% (inactive)	-27.2% (inactive)	12.3% (inactive)	-14.2% (inactive)	18.6% (inactive)
COc1ccc(C(=O)OC2CCCN(C(=O)c3ccc(OC)cc3)C2)cc1 (stereo unspecified)	0.75% (inactive)	2.5% (inactive)	0.8% (inactive)	0.8% (inactive)	10.7% (inactive)	-5.55% (inactive)
O=C(O)c1ccccc1/C=N\NC1=NCCCCN1	-34.2% (inactive)	-10.3% (inactive)	-31.4% (inactive)	20.2% (inactive)	-27.6% (inactive)	-18.4% (inactive)
O=Cc1c2c(cc3c1CC1(C3)Cc3cc4c(c(C=O)c3C1)CCC4)CCC2	-26.4% (inactive)	-40.1% (inactive)	-25.9% (inactive)	3.7% (inactive)	26.8% (inactive)	1.35% (inactive)
CCOC(=O)N1N(C(=O)c2ccccc2)C(=O)CC1(C)C	-3.15% (inactive)	8.2% (inactive)	1.5% (inactive)	-16.1% (inactive)	-6.8% (inactive)	-24.2% (inactive)
O=C(c1ccccc1)C1(c2ccccc2)C(C(=O)c2ccccc2)(c2ccccc2)S1(=O)=O (stereo unspecified)	-19.8% (inactive)	-13.5% (inactive)	-8.05% (inactive)	-38.8% (inactive)	-6.6% (inactive)	-15.3% (inactive)
O=[N+]([O-])c1ccc(S(=O)(=O)N/N=C/C=C/c2ccccc2[N+](=O)[O-])cc1	5% (inactive)	-5.65% (inactive)	7.35% (inactive)	-7.55% (inactive)	16.4% (inactive)	39.1% (inactive)
NCCCCCS(=O)(=O)O	17.4% (inactive)	-1.15% (inactive)	-0.85% (inactive)	4.05% (inactive)	-0.65% (inactive)	8.65% (inactive)
O=C(O)CC(O)(c1ccccc1C(=O)O)c1cccc2ccccc12 (stereo unspecified)	-2.95% (inactive)	-4.05% (inactive)	18.4% (inactive)	25.2% (inactive)	-3.15% (inactive)	22.3% (inactive)

SMILES	growth inhibition [1]	growth inhibition [2]	growth inhibition [3]	growth inhibition [4]	growth inhibition [5]	growth inhibition [6]
COc1ccc2c(c1)OCC1=C2Oc2ccccc2C1	98.2% (active)	99.3% (active)	99.1% (active)	98.6% (active)	97.9% (active)	98.8% (active)
COC(=O)C1CCC(C)(C(N)=O)C1(C)C (stereo unspecified)	16% (inactive)	3% (inactive)	-10.9% (inactive)	-37.8% (inactive)	5.25% (inactive)	9.7% (inactive)
COCCCNC(=O)C1=CCCN(C)C1	6% (inactive)	-3.45% (inactive)	-3.55% (inactive)	-2.45% (inactive)	-1.55% (inactive)	-3.3% (inactive)
[O-]/[N+](=C\c1ccc(Cl)cc1)c1ccccc1	-11.2% (inactive)	-14.1% (inactive)	-21.1% (inactive)	-8.85% (inactive)	-18.9% (inactive)	-7% (inactive)
COC(=O)C(=O)c1c(C(=O)OC)nc2nnc(N)n2c1-c1ccc(OC)cc1	-13.4% (inactive)	0.6% (inactive)	-0.5% (inactive)	-26.5% (inactive)	8.2% (inactive)	-14.9% (inactive)
COc1nc(SC)nc2[nH]ccc12	-1% (inactive)	9.75% (inactive)	-4.2% (inactive)	-6.6% (inactive)	-6.35% (inactive)	-9.1% (inactive)
Cc1cc2c(=O)cc(-c3ccncc3)oc2c(C(N)=O)c1C	14.8% (inactive)	4.2% (inactive)	-12% (inactive)	-1% (inactive)	17.6% (inactive)	22.5% (inactive)
c1ccc(-c2cc(-c3cc(-c4ccccc4)n[nH]3)[nH]n2)cc1	-9.95% (inactive)	-8.15% (inactive)	-21.4% (inactive)	-19.2% (inactive)	-16.6% (inactive)	-37.1% (inactive)
CCCCc1ccc(-n2cnc3c(=O)[nH]c(N)nc32)cc1	5.15% (inactive)	29% (inactive)	-8.3% (inactive)	-0.4% (inactive)	30.8% (inactive)	26.5% (inactive)
CO[C@@H]1C=C[C@@]23c4cc5c(cc4CN(C[C@@H]2O)[C@H]3C1)OCO5	3.95% (inactive)	-26.1% (inactive)	-11.9% (inactive)	14.8% (inactive)	-16.1% (inactive)	-59.4% (inactive)
C/C(O)=C(/C=N/C(N)=S)C(N)=O	-3.05% (inactive)	14.2% (inactive)	7.1% (inactive)	22% (inactive)	10.2% (inactive)	15.5% (inactive)
C=C(C)C(=O)OCCCCC	8.7% (inactive)	5.15% (inactive)	4.45% (inactive)	6.65% (inactive)	-3.55% (inactive)	2.95% (inactive)
COc1nc(SC)nc2c1cnn2C1OC(C(O)CO)C(OC)C1O (stereo unspecified)	4.85% (inactive)	-1.7% (inactive)	3.35% (inactive)	9.95% (inactive)	-4.6% (inactive)	16.3% (inactive)
CCOc1ccc(C2=C/C(=C/c3cccs3)C(=O)O2)cc1	4.2% (inactive)	-7.2% (inactive)	-1.15% (inactive)	-25.6% (inactive)	14.4% (inactive)	-5.9% (inactive)
O=C(O)COc1ccc2ccccc2c1 (tested in a mixture with another compound)	-36% (inactive)	-19.9% (inactive)	-26.3% (inactive)	-37.7% (inactive)	-0.1% (inactive)	-5.65% (inactive)
CC(=O)Nc1cc([N+](=O)[O-])ccc1CC(O)c1ccccc1 (stereo unspecified)	-2.25% (inactive)	-17.1% (inactive)	-4.1% (inactive)	-15.5% (inactive)	-1% (inactive)	-16.4% (inactive)
Clc1ccc(CSc2nnc(SCc3ccc(Cl)c(Cl)c3)c3[nH]cnc23)cc1Cl	36.5% (inactive)	6.15% (inactive)	47.4% (inactive)	30.6% (inactive)	22.9% (inactive)	3.1% (inactive)
CCN(CC)CCN1C(=O)NC2(CCCCC2)C1=O	19.5% (inactive)	-0.8% (inactive)	18.8% (inactive)	16% (inactive)	10.6% (inactive)	20.8% (inactive)
CC(=O)Oc1ccc2c(-c3ccccc3)c(Oc3ccc(Cl)cc3)c(=O)oc2c1	-4.2% (inactive)	-5.05% (inactive)	-3.7% (inactive)	-16.1% (inactive)	3.3% (inactive)	4.35% (inactive)
CCCCCC(/C=C/c1ncccc1OCCCCCC(=O)O)=N\NC1=NCCN1	16.8% (inactive)	-17.6% (inactive)	-13.6% (inactive)	-25.4% (inactive)	-44.6% (inactive)	11.7% (inactive)
